Screens: PubChem, several laboratories
KKLEB cytotox = counter-screen for CF NF-kB inhibitors: cytotoxicity; KKLEB CF airway cells viability, ATPlite luminescence, overnight; stronger effect = lower value; cells stimulated with P. aeruginosa culture filtrate; 360,000 compounds, 0.36% hits; activity change (cytotoxicity), % at 5 µM;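 active = corrected activity change at or below -50% at 5 µM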
MITF TRPM1 inh = reduces MITF-dependent TRPM1 promoter luciferase signal | inhibition, % at 12.5 µM | SK-MEL-5 TRPM1 promoter luciferase, 24 h | AID 488899 | 330,000 compounds, 0.83% hits;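 active = mean inhibition across replicates of 60% or more, whatever share of single replicates reaches that level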
CF NFkB block = cystic fibrosis NF-kB activation inhibition | AID 588850 | inhibition, % at 5 µM | 360,000 compounds, 0.86% hits | KKLEB NF-kB-GFP reporter, PAF-induced, GFP fluorescence overnight;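 active = at least 50% inhibition at 5 µM, scaled per plate between neutral and stimulator controls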;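 note: PAF is a Pseudomonas aeruginosa culture filtrate used as stimulus; plate controls were PAF-stimulated DMSO wells for no effect and unstimulated DMSO wells for full effect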
Shn3 3UTR inh = reduces Shn3 3'UTR luciferase signal in osteoblasts; Clone20 osteoblast Shn3 3'UTR firefly luciferase, 24 h; inhibition, % at 12.5 µM; 360,000 compounds, 0.52% hits; AID 588674;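 active = mean inhibition of at least 75% with every replicate also reaching 75%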;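 note: 0% = median of neutral control wells and 100% = pilot-screen positive control compound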
HIF-2a block = HIF-2a inhibition; 786-0 RCC cells HIF-2a reporter, luciferase luminescence, overnight; inhibition, % at 18.8 µM; 360,000 compounds, 0.72% hits; AID 624352;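 active = inhibition of the luminescence signal of 40% or more relative to plate controls, in a single-dose primary screen at 18.75 µM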
Peg3 promoter = inhibitors of Peg3 promoter; HeLa PEG-Prom luciferase reporter, luminescence, overnight; inhibition, % at 20 µM; 360,000 compounds, 1.7% hits;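 active = inhibition of at least 50% at 20 µM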
The depositor's hits bear a star; · = no result given. Rows were chosen to be rich in hits. Some 2.8% of all compounds tested hit in one or more screens of this group.

SMILES | KKLEB cytotox | MITF TRPM1 inh | CF NFkB block | Shn3 3UTR inh | HIF-2a block | Peg3 promoter
CC(C)(C)OC(=O)NCCCCCNC(=O)c1[nH]cnc1C(=O)Nc1ccccc1 | 3.7 | 1.9 | 0.0 | -11.7 | 13.5 | 33.0
Cc1cc(C)c(NC(=S)NC(NC(=O)c2ccccc2)C(Cl)(Cl)Cl)c(C)c1 (stereo not drawn) | -11.7 | -1.5 | 12.1 | 68.5 | -5.3 | 69.0*
CCn1c(SCC(=O)N2CCCc3ccccc32)nc2c1c(=O)n(C)c(=O)n2C | 0.7 | -2.8 | 8.4 | 1.7 | 13.3 | 30.6
CC(C)=CCc1cc([C@@H]2COc3c(ccc4c3C=CC(C)(C)O4)C2)c(O)cc1O | -6.2 | 29.6 | -8.2 | 92.0* | -3.7 | 83.8*
Cc1ccc(S(=O)(=O)N(C(=O)c2ccco2)c2cc3sc(=O)oc3c3ccccc23)cc1 | -28.0 | -3.1 | 63.9* | -9.7 | 2.0 | 10.9
CCCCC1CCC(C(=O)N(CCC(C)C)c2c(N)n(CCCC)c(=O)[nH]c2=O)CC1 (stereo not drawn) | -1.4 | · | -4.2 | -0.2 | 13.1 | 98.2*
COc1ccc(N(C(=O)Cc2cccs2)C(C(=O)NC2CCCC2)c2ccncc2)cc1 (stereo not drawn) | -3.3 | -23.3 | 3.1 | -20.6 | -10.6 | -4.4
CC1(C)C2CC[C@]3(C)C(CC=C4[C@@H]5C[C@@](C)(CO)[C@@H](O)C[C@]56C[C@@H](OC6=O)[C@]43C)[C@@]2(C)CC[C@@H]1O (stereo partly drawn) | -1.1 | 8.7 | -3.1 | 5.9 | 3.1 | -11.8
Cc1ccc(C(=O)c2c(C)oc3c2C(=O)C(=O)c2ccccc2-3)cc1 | -15.8 | 26.3 | 77.6* | 96.3* | 28.7 | 101.2*
COc1ccc(CN2CCNC(=O)C2CC(=O)NCc2csc(C)n2)c(F)c1 (stereo not drawn) | -6.8 | 6.0 | -3.4 | 1.4 | 6.3 | -6.6
CC(=O)Nc1c(Cl)c2c(c(Cl)c1Br)-c1ccc(Cl)cc1C2 | 10.8 | 9.0 | -8.1 | -8.0 | 3.5 | 12.2
NC(=O)c1c(/N=C/c2cccs2)sc2c1CCCC2 | 8.1 | · | -23.2 | -33.3 | -179.6 | -100.0
O=C1[C@H](Cc2ccccc2)NCCCC[C@H](c2ccco2)N1Cc1ccccc1 | -23.9 | 8.2 | 22.6 | 25.6 | -11.0 | 29.7
Cc1ccc(-c2c[n+](Cc3ccc(Cl)c(Cl)c3)c3n2CCC3)cc1 | -12.0 | 72.3* | 8.1 | 56.7 | 25.9 | 20.0
CC(C)Cc1nnc(NC(=O)CCS(=O)(=O)c2ccc(Cl)cc2)s1 | -3.8 | 6.6 | 35.0 | 2.4 | 0.4 | 15.0
CC(=O)Oc1ccc(CC(C(=O)O)N2C(=O)c3ccccc3C2=O)cc1 (stereo not drawn) | 5.3 | 4.6 | -2.0 | -15.0 | -36.4 | -9.4
c1ccc2sc(Sc3ncnc4sccc34)nc2c1 | -43.8 | -5.6 | 72.0* | -13.3 | -40.8 | -56.0
Cc1ccc(S(=O)(=O)N2C[C@H]3n4c(=O)ccc(=O)n4C[C@H](OC(=O)NCC4CCCCC4)[C@@]3(O)C2)cc1 | -7.2 | · | 40.5 | -13.5 | 11.4 | 94.0*
N#Cc1ccc(-c2ccc(OCC(=O)Nc3cccnc3)cc2)cc1 | 4.2 | -12.4 | -4.0 | 88.9* | -15.0 | -21.9
CC1CN(C(=O)CCC(=O)N2CCN(c3cccc(C(F)(F)F)c3)CC2)c2ccccc2O1 (stereo not drawn) | 5.6 | -6.0 | 15.4 | 16.1 | 16.4 | 22.4
c1csc(CCNc2ncnc3sc4c(c23)CCC4)c1 | -20.7 | 9.7 | 42.0 | 88.1* | -16.7 | -8.1
COc1cc(NC(=O)c2ccc(-c3ccc(F)c(F)c3)c3ccoc23)cc(OC)c1OC | 1.7 | · | -0.1 | 3.3 | -28.2 | -11.2
O=c1c2cc(NC(=S)NCCCN3CCC(Cc4ccccc4)CC3)ccc2nc2n1CCCCC2 | -18.8 | 23.4 | 23.6 | 46.6 | 10.2 | 94.0*
COc1ccc(OC)c(NC(=O)Cc2csc(NC(=O)Nc3ccccc3OC)n2)c1 | -16.4 | -9.4 | -8.7 | 3.3 | -5.6 | 53.8*
Cc1ccc(C(=O)c2coc3c2C(=O)C(=O)c2ccccc2-3)cc1 | 12.7 | -67.4 | 7.3 | -34.2 | -130.8 | -38.2
O=C(Nc1ccc(-c2nc3ccccc3o2)cc1)C1CCCO1 (stereo not drawn) | -8.7 | -37.7 | -11.9 | -15.5 | -181.1 | -141.6
Cc1cccn2c(=O)c3cc(C(=O)NC4CCCC4)c(=N)n(CCc4ccccc4)c3nc12 | -12.4 | -7.1 | -58.3 | 9.5 | -6.0 | 69.2*
CCOC(=O)c1ccc(NC(=O)c2cc3c(C)nn(-c4ccccc4Cl)c3s2)s1 | -70.4* | -4.3 | 70.5* | 8.5 | 21.4 | 25.1
Cc1cccc(C)c1NC(=O)C1(C)CSCC(=O)N1CCc1ccccc1F (stereo not drawn) | · | · | · | · | 6.3 | ·
